These results are taken from PubChem BioAssay (NCI).

Some test systems named below: DU-145 prostate; K-562 leukemia; MALME-3M melanoma; MDA-MB-231 breast; RXF 393 renal; SF-268 CNS; SF-295 CNS; SF-539 CNS; UACC-257 melanoma; M14 melanoma; HCT-15 colon; HT29 colon; SNB-75 CNS; SNB-19 CNS; U251 CNS; PC-3 prostate; SK-MEL-5 melanoma; UACC-62 melanoma; LOX IMVI melanoma; SK-MEL-28 melanoma.
Common to all, as to test: NCI-60 one-dose screen, 48 h (100 = growth as untreated, 0 = no growth, -100 = all killed)
What all share (details): 10 µM unless noted

Values joined by “and” are separate entries in the source; they are usually repeats but may differ in a detail not shown here. Identical values can stand only once. Compounds without any hit were thinned out: in the full panel of roughly 83,000, 20% have a hit.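 Negative percent growth values reflect cell death: -40 means 40% of the cells present at the start died, and -100 means all died.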 Values without a mark were called inactive. Active and inactive are the calls of the source. The calls were made as follows: active = growth percent below 10; inactive = the rest.

Consider `CCCCCC(CCCCC)C(=O)O`, for which the growth is 119% in the assay on DU-145 prostate; 99.8% with K-562 leukemia; 119% in the assay with MALME-3M melanoma; 105% in the assay on MDA-MB-231 breast; 135% in the assay on RXF 393 renal; 104% with SF-268 CNS. Moreover, the growth in the assay on SF-295 CNS was 108%; in the assay with SF-539 CNS it was 104%; in the assay with UACC-257 melanoma, 116%; in the assay with M14 melanoma it was 112%; in the assay on HCT-15 colon it was 98.2%; in the assay with HT29 colon it was 105%. Moreover, the growth with SNB-75 CNS is 89.9%; in the assay on SNB-19 CNS it was 103%; in the assay with U251 CNS, 85.5%; in the assay on PC-3 prostate it was 87.6%; in the assay on SK-MEL-5 melanoma, 117%; with UACC-62 melanoma, 94.4%. Besides, the figures for the growth with LOX IMVI melanoma and in the assay on SK-MEL-28 melanoma were 110% and 111%, respectively.

With `Cc1ccnc2c1ccc1c(C)ccnc12`, the growth in the assay on DU-145 prostate was 27.4%; with K-562 leukemia, 12%; in the assay with MALME-3M melanoma, 19.1%; in the assay on MDA-MB-231 breast, 31.9%; in the assay with RXF 393 renal, 26.2%; with SF-268 CNS, 22.8%. Moreover, the growth with SF-295 CNS was 18.3%; in the assay on SF-539 CNS it was -3.71% (active); with UACC-257 melanoma, 2.29% (active); in the assay with M14 melanoma it was -11.5% (active); in the assay with HCT-15 colon, 20.9%; in the assay with HT29 colon it was 17.7%. Further, the growth was 52.4% in the assay with SNB-75 CNS; 21.9% in the assay with SNB-19 CNS; 7.48% (active) in the assay with U251 CNS; 22% in the assay on PC-3 prostate; 18.3% in the assay with SK-MEL-5 melanoma; 2.66% (active) with UACC-62 melanoma. Besides, the growth with LOX IMVI melanoma was 2.99% (active); in the assay with SK-MEL-28 melanoma, 20.7%.

Consider `Cc1ccc2nc(C[n+]3ccc4ccccc4c3)ccc2c1`, for which the growth is 76% with DU-145 prostate; 44.2% in the assay on K-562 leukemia; 61.2% with MALME-3M melanoma; 73.5% with MDA-MB-231 breast; 93.6% with RXF 393 renal; 70.4% in the assay with SF-268 CNS. Moreover, the growth was 59% in the assay with SF-295 CNS; 71.9% in the assay on SF-539 CNS; 24.9% in the assay on UACC-257 melanoma; 45.8% in the assay on M14 melanoma; 99% with HCT-15 colon; 37.3% with HT29 colon. Also, the growth is 58.9% in the assay with SNB-75 CNS; 46.5% in the assay with SNB-19 CNS; 42.1% in the assay on U251 CNS; 38.5% with PC-3 prostate; -31.1% (active) with SK-MEL-5 melanoma; 69.8% with UACC-62 melanoma. Besides, the growth is 68.4% in the assay on LOX IMVI melanoma and 63.5% in the assay with SK-MEL-28 melanoma.

Consider `N#Cc1ccc([N+](=O)[O-])o1`, for which the growth in the assay on DU-145 prostate is 111%; with K-562 leukemia, 105%; in the assay with MALME-3M melanoma it was 118%; in the assay on MDA-MB-231 breast, 105%; with RXF 393 renal it was 113%; in the assay on SF-268 CNS, 103%. Moreover, the growth in the assay with SF-295 CNS is 99.6%; with SF-539 CNS, 101%; with UACC-257 melanoma it was 79.7%; in the assay with M14 melanoma, 97.9%; in the assay with HCT-15 colon, 104%; in the assay with HT29 colon, 93.9%. The growth was 109% in the assay with SNB-75 CNS; 101% in the assay with SNB-19 CNS; 90% with U251 CNS; 93.3% in the assay with PC-3 prostate; 96.8% in the assay on SK-MEL-5 melanoma; 95.4% with UACC-62 melanoma. Further, the values for the growth in the assay on LOX IMVI melanoma and in the assay with SK-MEL-28 melanoma were 108% and 106%, respectively.

Take `CCOC(=O)/C=C/c1ccc([N+](=O)[O-])o1`: the growth with DU-145 prostate is 69.2%; with K-562 leukemia it was 9.66% (active); in the assay on MALME-3M melanoma it was -6.92% (active); in the assay with MDA-MB-231 breast it was 67.8%; in the assay on RXF 393 renal, 18.4%; in the assay with SF-268 CNS it was 76.2%. Moreover, the growth in the assay on SF-295 CNS is 99.2%; in the assay with SF-539 CNS it was 68.3%; with UACC-257 melanoma it was 54.2%; in the assay with M14 melanoma, 70.1%; in the assay with HCT-15 colon, -3.85% (active); in the assay on HT29 colon, 36.7%. The growth is 98.7% in the assay with SNB-75 CNS; 97.2% in the assay with SNB-19 CNS; 82.6% with U251 CNS; 93.4% in the assay on PC-3 prostate; 69.1% with SK-MEL-5 melanoma; 32.6% in the assay with UACC-62 melanoma. Also, the growth with LOX IMVI melanoma is -29.6% (active); with SK-MEL-28 melanoma, 26.4%.

Turning to `Cc1ccc(N=C=C(c2ccccc2)c2ccccc2)cc1`, the growth with DU-145 prostate is 108%; in the assay on K-562 leukemia it was 8.39% (active); in the assay on MALME-3M melanoma it was 95%; in the assay on MDA-MB-231 breast, 83.3%; in the assay with RXF 393 renal, 92.5%; with SF-268 CNS, 93.5%. Further, the growth in the assay on SF-295 CNS was 98%; in the assay with SF-539 CNS it was 91%; in the assay on UACC-257 melanoma, 89.1%; in the assay on M14 melanoma, -7.3% (active); in the assay with HCT-15 colon, 67.6%; in the assay on HT29 colon, 97.6%. In addition, the growth in the assay with SNB-75 CNS was 78.1%; in the assay on SNB-19 CNS, 85.2%; in the assay with U251 CNS, 81.5%; with PC-3 prostate it was 66.9%; in the assay on SK-MEL-5 melanoma it was 89.3%; in the assay on UACC-62 melanoma, 84.6%. For the same compound, the growth in the assay on LOX IMVI melanoma was 5.05% (active); with SK-MEL-28 melanoma, 106%.

In the case of `N#CSCC(=O)c1ccc(Cl)cc1`, the growth in the assay with DU-145 prostate was 30.2%; with K-562 leukemia, 44.4%; with MALME-3M melanoma, 54.8%; in the assay on MDA-MB-231 breast, 34.4%; in the assay with RXF 393 renal it was 25.6%; in the assay with SF-268 CNS it was 34.6%. The growth in the assay with SF-295 CNS was 49.4%; in the assay on SF-539 CNS it was 22.2%; in the assay with UACC-257 melanoma it was 82.3%; with M14 melanoma, 2.91% (active); in the assay on HCT-15 colon, 18.1%; with HT29 colon, -19.4% (active). The growth with SNB-75 CNS was 33%; in the assay with SNB-19 CNS it was 81.9%; in the assay with U251 CNS it was 31.9%; with PC-3 prostate it was 45.5%; in the assay on SK-MEL-5 melanoma, 35.3%; in the assay on UACC-62 melanoma, 51.5%. In addition, the growth was 12.3% in the assay with LOX IMVI melanoma and 73.4% with SK-MEL-28 melanoma.

`CC(=O)Nc1cccc2cc(O)ccc12`: the growth is 118% and 110% and 111% in the assay on DU-145 prostate; 108% and 113% and 99.7% in the assay on K-562 leukemia; 101% and 127% and 98.3% with MALME-3M melanoma; 102% and 95.1% and 95.8% in the assay with MDA-MB-231 breast; 123% and 98% and 105% in the assay on RXF 393 renal; 111% and 94.6% and 99.6% in the assay with SF-268 CNS. Besides, the growth is 84.7% and 130% and 99% with SF-295 CNS; 96.4% and 96.8% and 98.5% in the assay with SF-539 CNS; 123% and 103% and 90.3% with UACC-257 melanoma; 91.7% and 98.2% with M14 melanoma; 112% and 107% and 99.9% with HCT-15 colon; 115% and 107% and 95.8% in the assay with HT29 colon. For the same compound, the growth in the assay with SNB-75 CNS is 91.4% and 101% and 75.3%; in the assay with SNB-19 CNS, 106% and 94.8%; with U251 CNS, 108% and 102% and 101%; in the assay on PC-3 prostate, 104% and 96.3% and 80.3%; in the assay on SK-MEL-5 melanoma, 113% and 117% and 106%; with UACC-62 melanoma it was 96.3% and 90.9% and 96.9%. For the same compound, the growth is 104% and 106% in the assay with LOX IMVI melanoma; 110% and 111% and 104% in the assay with SK-MEL-28 melanoma.
